As a reminder, the inhibition is the drop in the measured response relative to a control, in per cent.

Assay [1] relates to Epidermal growth factor receptor (Homo sapiens), P00533 [T790M]. The following applies: at 1 µM.
Assay [2] concerns Epidermal growth factor receptor (Homo sapiens), P00533 [L858R,T790M]. The settings on record: at 0.1 µM.
Assay [3] has the same test system. The settings on record: at 1 µM.
Assay [4] addresses Ephrin type-A receptor 2 (Homo sapiens) (UniProt P29317). The settings on record: at 0.1 µM.
The target is the same in assay [5]. The settings on record: at 1 µM.
Assay [6] concerns the target T1, Ephrin type-A receptor 3 (Homo sapiens) (UniProt P29320).
T1 sequence (whole entry): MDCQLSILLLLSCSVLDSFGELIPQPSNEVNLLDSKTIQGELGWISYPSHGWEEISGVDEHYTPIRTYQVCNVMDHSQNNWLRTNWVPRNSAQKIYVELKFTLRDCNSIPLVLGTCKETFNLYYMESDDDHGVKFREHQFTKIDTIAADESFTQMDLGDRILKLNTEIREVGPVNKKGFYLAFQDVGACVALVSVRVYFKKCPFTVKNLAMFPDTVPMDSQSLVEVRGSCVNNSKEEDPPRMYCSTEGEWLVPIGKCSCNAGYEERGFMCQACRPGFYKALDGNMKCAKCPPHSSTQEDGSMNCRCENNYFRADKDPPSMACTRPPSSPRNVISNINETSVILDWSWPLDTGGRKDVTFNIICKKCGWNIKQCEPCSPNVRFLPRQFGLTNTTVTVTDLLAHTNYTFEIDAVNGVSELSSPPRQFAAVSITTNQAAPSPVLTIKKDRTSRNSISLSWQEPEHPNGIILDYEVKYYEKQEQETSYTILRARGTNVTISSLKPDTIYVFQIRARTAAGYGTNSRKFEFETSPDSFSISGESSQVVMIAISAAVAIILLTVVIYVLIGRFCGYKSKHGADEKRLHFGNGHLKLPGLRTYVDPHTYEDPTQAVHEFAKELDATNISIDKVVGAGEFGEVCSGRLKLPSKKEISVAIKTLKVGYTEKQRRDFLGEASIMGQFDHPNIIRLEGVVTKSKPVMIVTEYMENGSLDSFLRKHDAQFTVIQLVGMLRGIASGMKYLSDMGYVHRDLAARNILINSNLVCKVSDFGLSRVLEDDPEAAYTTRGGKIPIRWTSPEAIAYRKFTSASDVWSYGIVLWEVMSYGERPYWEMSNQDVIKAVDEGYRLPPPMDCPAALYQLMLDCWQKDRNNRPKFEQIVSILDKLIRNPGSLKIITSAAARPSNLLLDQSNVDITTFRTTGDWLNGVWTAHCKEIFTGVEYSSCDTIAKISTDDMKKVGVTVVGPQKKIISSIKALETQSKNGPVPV
The following applies: at 0.1 µM.

Assay [7] deals with T1, Ephrin type-A receptor 3 (Homo sapiens). The following applies: at 1 µM.
Assay [8] deals with Ephrin type-A receptor 4 (Homo sapiens) (UniProt P54764). The settings on record: at 0.1 µM.
The target is the same in assay [9]. The settings on record: at 1 µM.
Assay [10] addresses T2, Ephrin type-B receptor 2 (Homo sapiens) (UniProt P29323).
T2 sequence (whole entry): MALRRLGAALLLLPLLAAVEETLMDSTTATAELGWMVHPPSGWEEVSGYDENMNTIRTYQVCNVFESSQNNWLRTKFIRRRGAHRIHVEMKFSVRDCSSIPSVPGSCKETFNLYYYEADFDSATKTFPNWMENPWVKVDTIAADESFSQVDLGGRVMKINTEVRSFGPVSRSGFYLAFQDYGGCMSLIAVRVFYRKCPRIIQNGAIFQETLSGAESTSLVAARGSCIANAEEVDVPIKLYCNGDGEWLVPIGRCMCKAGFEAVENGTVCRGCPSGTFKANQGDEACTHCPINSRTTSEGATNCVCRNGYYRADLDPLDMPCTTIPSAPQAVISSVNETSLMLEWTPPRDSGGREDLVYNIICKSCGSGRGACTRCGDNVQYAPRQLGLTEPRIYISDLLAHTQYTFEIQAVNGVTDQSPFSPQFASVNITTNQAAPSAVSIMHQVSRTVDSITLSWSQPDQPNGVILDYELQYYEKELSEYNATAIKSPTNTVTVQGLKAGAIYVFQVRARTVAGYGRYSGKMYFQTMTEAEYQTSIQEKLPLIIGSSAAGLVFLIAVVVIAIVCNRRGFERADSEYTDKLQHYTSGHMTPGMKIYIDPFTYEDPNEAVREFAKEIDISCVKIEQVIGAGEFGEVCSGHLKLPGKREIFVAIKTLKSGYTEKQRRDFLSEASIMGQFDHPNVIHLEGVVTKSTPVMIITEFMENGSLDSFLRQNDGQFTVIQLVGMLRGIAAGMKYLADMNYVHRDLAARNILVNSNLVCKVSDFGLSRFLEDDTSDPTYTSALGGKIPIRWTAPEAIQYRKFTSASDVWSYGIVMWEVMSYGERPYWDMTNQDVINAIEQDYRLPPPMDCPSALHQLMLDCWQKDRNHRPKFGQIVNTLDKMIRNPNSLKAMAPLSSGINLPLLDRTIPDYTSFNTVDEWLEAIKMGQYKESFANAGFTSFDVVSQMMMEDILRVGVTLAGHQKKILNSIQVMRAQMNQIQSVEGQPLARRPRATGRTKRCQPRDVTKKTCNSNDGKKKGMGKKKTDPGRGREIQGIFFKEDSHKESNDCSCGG
The settings on record: at 0.1 µM.

Assay [11] deals with T2, Ephrin type-B receptor 2 (Homo sapiens). The following applies: at 1 µM.
In assay [12] the target is T3, Ephrin type-B receptor 3 (Homo sapiens) (UniProt P54753).
T3 sequence (whole entry): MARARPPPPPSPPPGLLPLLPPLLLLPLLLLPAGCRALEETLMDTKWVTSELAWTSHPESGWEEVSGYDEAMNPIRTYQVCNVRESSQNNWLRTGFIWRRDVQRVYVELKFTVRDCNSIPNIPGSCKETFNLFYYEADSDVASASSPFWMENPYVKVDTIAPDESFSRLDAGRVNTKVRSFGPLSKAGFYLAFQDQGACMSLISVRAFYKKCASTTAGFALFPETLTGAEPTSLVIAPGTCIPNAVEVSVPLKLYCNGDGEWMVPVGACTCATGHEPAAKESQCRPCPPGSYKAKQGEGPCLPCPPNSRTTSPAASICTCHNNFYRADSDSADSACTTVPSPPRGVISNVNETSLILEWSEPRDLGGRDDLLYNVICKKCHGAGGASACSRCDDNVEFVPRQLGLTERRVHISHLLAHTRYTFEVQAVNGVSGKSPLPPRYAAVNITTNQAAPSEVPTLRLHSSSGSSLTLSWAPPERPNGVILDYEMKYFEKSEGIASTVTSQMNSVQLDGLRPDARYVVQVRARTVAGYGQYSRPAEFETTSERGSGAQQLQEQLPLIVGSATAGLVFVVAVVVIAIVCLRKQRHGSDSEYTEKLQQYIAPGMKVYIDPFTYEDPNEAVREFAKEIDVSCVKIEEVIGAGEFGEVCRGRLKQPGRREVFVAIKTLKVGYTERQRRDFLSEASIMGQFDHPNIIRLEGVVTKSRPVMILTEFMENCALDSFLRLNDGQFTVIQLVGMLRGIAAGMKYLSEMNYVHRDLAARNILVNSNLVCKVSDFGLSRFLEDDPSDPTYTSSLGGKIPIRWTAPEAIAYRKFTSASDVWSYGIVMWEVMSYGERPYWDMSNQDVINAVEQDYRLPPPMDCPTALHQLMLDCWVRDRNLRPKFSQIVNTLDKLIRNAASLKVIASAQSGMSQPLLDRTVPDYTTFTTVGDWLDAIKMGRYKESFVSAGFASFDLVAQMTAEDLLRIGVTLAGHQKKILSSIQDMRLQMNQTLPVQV
The settings on record: at 0.1 µM.

In assay [13] the target is T3, Ephrin type-B receptor 3 (Homo sapiens). The settings on record: at 1 µM.
Assay [14] addresses T4, Ephrin type-B receptor 4 (Homo sapiens) (UniProt P54760).
T4 sequence (whole entry): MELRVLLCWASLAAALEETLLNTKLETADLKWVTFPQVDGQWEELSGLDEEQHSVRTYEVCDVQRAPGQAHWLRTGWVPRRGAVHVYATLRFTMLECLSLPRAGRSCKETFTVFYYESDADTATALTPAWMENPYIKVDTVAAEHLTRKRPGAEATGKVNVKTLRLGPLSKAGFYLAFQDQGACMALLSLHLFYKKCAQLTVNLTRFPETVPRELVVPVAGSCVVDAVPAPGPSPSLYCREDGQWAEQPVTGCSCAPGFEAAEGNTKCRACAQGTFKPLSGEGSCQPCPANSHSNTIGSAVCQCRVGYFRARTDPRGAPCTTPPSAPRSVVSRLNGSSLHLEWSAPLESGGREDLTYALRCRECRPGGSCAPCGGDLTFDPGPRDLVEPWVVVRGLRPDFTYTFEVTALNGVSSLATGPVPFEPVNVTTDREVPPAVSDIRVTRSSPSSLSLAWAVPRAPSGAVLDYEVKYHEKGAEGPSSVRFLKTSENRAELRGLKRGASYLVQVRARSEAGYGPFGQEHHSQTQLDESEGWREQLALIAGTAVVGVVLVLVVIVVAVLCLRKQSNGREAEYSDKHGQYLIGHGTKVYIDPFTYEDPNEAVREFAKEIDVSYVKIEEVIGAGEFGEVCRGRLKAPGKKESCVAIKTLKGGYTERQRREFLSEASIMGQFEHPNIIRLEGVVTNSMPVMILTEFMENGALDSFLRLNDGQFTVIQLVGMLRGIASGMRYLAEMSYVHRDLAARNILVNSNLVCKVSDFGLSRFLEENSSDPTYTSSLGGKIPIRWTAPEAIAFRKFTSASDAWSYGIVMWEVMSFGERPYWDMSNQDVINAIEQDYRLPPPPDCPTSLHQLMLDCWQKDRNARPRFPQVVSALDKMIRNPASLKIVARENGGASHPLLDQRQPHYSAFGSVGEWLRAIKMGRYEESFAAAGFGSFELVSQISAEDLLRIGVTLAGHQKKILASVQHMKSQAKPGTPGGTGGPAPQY
The following applies: at 0.1 µM.

The target of assay [15] is T4, Ephrin type-B receptor 4 (Homo sapiens). The following applies: at 1 µM.
Assay [16] concerns the target Receptor tyrosine-protein kinase erbB-2 (Homo sapiens) (UniProt P04626). The following applies: at 0.1 µM.
Assay [17] shares this target. The settings on record: at 1 µM.
The target of assay [18] is Receptor tyrosine-protein kinase erbB-4 (Homo sapiens) (UniProt Q15303). The settings on record: at 0.1 µM.
Assay [19] shares this target. The settings on record: at 1 µM.
For assay [20], the target named is Tyrosine-protein kinase Fer (Homo sapiens) (UniProt P16591). The following applies: at 0.1 µM.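 Further: reported figures are averaged percent inhibition of FER.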
Chain of Tyrosine-protein kinase Fer (Homo sapiens) (P16591 whole entry, looked up): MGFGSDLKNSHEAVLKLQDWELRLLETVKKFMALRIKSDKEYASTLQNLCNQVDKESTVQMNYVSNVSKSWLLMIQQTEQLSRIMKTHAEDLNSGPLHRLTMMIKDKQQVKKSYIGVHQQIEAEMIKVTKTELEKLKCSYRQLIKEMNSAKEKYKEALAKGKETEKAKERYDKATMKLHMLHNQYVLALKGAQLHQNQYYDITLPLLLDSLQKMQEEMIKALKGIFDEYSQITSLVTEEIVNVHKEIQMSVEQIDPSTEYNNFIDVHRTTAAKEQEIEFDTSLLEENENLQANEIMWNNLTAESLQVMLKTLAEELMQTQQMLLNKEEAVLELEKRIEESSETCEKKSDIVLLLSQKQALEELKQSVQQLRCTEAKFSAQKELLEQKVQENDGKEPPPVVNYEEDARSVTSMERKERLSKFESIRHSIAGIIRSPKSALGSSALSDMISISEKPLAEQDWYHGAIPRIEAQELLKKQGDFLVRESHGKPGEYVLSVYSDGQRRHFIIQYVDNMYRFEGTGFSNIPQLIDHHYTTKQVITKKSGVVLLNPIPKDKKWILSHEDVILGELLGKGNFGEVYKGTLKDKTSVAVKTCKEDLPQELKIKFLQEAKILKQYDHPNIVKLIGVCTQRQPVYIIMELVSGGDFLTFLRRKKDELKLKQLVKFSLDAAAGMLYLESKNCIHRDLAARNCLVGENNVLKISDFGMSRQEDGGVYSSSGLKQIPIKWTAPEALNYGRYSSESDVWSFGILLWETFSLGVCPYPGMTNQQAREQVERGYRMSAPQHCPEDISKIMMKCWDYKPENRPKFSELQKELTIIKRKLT

Chain of Epidermal growth factor receptor (Homo sapiens), P00533 [L858R,T790M] (P00533 whole entry T790M/L858R, looked up): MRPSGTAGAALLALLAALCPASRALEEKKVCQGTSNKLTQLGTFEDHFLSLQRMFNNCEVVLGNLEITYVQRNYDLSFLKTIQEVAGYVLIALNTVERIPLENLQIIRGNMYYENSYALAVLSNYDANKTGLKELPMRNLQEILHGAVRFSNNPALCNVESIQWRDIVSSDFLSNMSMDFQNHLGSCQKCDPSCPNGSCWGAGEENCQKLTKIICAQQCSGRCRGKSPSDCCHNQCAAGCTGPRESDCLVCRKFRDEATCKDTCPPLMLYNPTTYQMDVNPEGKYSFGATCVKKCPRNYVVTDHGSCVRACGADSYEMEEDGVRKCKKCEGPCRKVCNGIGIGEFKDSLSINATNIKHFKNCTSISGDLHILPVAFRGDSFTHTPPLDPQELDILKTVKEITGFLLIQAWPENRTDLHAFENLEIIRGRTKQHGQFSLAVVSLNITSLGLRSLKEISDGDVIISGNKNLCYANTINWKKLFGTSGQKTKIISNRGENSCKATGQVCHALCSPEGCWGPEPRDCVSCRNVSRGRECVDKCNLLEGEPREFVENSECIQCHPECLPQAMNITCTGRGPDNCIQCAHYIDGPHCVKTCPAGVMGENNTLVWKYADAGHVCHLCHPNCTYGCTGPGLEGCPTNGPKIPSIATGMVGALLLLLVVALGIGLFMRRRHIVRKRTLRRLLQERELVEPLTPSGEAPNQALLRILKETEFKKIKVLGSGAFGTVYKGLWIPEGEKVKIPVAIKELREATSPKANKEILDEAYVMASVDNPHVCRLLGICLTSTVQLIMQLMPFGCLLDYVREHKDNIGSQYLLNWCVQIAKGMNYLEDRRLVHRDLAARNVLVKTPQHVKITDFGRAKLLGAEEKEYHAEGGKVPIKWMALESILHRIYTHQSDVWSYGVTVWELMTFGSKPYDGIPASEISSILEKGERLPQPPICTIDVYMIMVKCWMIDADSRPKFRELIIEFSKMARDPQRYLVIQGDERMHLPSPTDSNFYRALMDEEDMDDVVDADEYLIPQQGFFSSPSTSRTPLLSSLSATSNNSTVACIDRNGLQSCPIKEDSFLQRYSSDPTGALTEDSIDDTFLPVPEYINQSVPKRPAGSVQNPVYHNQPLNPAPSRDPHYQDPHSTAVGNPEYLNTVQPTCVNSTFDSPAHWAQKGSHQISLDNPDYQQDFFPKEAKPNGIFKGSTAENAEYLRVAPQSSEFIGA
Chain of Ephrin type-A receptor 2 (Homo sapiens) (P29317 whole entry): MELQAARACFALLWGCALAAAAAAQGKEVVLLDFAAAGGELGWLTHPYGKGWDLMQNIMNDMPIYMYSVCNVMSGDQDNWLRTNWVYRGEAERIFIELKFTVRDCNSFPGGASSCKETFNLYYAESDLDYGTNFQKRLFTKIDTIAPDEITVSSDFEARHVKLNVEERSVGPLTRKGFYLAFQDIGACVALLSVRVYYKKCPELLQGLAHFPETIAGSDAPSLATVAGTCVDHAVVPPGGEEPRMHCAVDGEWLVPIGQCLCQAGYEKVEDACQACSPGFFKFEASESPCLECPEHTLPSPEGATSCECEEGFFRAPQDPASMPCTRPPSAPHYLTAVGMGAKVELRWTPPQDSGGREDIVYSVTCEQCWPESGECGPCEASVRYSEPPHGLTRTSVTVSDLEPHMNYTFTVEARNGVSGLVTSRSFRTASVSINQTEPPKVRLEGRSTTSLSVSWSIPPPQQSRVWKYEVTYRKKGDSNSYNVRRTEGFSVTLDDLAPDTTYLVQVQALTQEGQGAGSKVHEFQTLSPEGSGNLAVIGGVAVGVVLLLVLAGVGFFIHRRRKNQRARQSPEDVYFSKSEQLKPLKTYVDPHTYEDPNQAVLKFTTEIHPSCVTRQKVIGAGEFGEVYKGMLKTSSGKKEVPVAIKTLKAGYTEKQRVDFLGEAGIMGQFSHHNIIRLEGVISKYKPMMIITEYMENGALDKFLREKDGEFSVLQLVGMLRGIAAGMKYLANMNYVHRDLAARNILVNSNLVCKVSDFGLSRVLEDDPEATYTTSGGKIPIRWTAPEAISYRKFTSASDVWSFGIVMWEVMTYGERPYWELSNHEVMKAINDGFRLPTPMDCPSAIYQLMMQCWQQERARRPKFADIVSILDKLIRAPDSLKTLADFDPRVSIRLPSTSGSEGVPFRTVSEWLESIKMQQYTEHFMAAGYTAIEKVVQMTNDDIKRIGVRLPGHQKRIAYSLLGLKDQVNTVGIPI
Chain of Ephrin type-A receptor 4 (Homo sapiens) (P54764 whole entry): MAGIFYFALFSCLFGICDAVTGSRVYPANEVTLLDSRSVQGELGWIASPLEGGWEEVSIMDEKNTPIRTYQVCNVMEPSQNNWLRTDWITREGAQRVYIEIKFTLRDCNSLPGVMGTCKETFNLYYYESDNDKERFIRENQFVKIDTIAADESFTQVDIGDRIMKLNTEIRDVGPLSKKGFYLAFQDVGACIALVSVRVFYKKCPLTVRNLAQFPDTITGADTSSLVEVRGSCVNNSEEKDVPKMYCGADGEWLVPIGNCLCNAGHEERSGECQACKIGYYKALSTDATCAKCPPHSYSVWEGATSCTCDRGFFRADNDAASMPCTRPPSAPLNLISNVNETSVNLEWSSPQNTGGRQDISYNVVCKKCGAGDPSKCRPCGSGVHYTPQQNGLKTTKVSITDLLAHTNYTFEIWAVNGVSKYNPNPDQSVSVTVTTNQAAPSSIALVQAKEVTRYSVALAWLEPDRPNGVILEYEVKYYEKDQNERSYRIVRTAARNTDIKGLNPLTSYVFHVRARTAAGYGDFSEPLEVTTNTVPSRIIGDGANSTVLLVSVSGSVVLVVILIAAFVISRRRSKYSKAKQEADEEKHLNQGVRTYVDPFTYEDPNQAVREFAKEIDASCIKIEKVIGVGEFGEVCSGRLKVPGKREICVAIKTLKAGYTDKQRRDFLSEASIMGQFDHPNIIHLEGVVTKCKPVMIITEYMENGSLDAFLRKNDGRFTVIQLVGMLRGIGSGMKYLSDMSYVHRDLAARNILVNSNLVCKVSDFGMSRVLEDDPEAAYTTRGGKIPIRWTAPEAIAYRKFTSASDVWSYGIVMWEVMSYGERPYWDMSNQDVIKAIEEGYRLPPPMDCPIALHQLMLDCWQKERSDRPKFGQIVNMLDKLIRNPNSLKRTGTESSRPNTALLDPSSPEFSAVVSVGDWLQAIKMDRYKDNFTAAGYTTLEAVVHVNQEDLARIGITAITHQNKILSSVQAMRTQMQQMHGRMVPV

Regarding `NC(=O)c1ccc(Oc2nccc(-c3c(-c4ccc(F)cc4)ncn3C3CCNCC3)n2)cc1`, the inhibition in assay [1] stood at 4.36%; in assay [2] it was 3.71%; in assay [3], 1.81%; in assay [4], 2.58%; in [5], 1.73%; in assay [6], 2.37%. In addition, the inhibition was determined as 5.3% in [7]; 8.5% in assay [8]; 11% in [9]; 8.08% in assay [10]; 4.72% in [11]; 4.03% in assay [12]. The inhibition is 3.75% in [13]; 3.7% in assay [14]; 3.09% in assay [15]; 3.73% in assay [16]; 3.35% in assay [17]; 5.71% in assay [18]. For the same compound, the inhibition came out at 8.73% in [19] and 7.08% in assay [20].

For the compound `N#Cc1ccc(Oc2nccc(-c3c(-c4ccc(F)cc4)ncn3C3CCNCC3)n2)cc1`, the inhibition in [1] was 3.42%; in assay [2], -0.53%; in [3], 0.7%; in [4] it was 0.81%; in assay [5], 0.1%; in [6], 2.13%. In addition, the inhibition in assay [7] stood at 3.63%; in [8], 7.21%; in assay [9], 9.65%; in [10], 11%; in assay [11], 10.3%; in [12], 5.17%. The inhibition was 5.31% in assay [13]; -0.34% in assay [14]; 2.48% in [15]; 4.34% in assay [16]; 2.33% in [17]; 9.54% in assay [18]. In addition, the inhibition in assay [19] amounted to 11.9%; in [20], 3.43%.

As to `NS(=O)(=O)c1ccc(N/N=C2\C(=O)Nc3ccc(-c4cnco4)cc32)cc1`, the inhibition in assay [1] is 1.56%; in [2] it was -2.11%; in assay [3] it was 5.42%; in assay [4], -5.84%; in assay [5], -4.92%; in assay [6] it was -2.34%. Besides, the inhibition in assay [7] is 0.23%; in [8] it was 5.13%; in [9] it was 10.8%; in assay [10], 6.73%; in [11], 7.61%; in [12], -2.23%. The inhibition in [13] was -3.53%; in assay [14] it was -2.49%; in assay [15] it was -0.26%; in [16], 4.9%; in [17], 13.6%; in [18] it was 5.79%. Also, the inhibition in [19] worked out at 14.2%; in [20] it was 1.03%.

Turning to `Fc1ccc(-c2ncn(C3CCNCC3)c2-c2ccnc(Oc3ccc(F)c(F)c3)n2)cc1`, the inhibition is 1.67% in [1]; 2.65% in assay [2]; 1.47% in assay [3]; -2.47% in [4]; -2.72% in assay [5]; -1.56% in [6]. Also, the inhibition is 0.81% in assay [7]; 6.95% in assay [8]; 9.68% in [9]; 6.59% in assay [10]; 8.76% in [11]; -0.46% in assay [12]. In addition, the inhibition in assay [13] is 1.58%; in assay [14], -4.11%; in [15], 0.57%; in assay [16], 3.82%; in assay [17], 3.63%; in [18], 1.82%. Besides, the inhibition came out at 5.03% in [19] and 1.43% in [20].

The record behind these values is ChEMBL document CHEMBL1961873, “Compounds: GSK PKIS; Assays: Nanosyn kinase panel” (2012).
